Measured values as given in PubChem BioAssay (NCI).
Compounds without any hit were thinned out: in the full panel of roughly 83,000, 20% have a hit.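 The test compound was applied at a single concentration to cells in 96-well plates for 48 hours, and percent growth was recorded.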 A number with no mark means an inactive call. Active and inactive are the calls of the source. How the source made its calls: active means growth percent below 10; inactive means the rest.

These compounds were tested on MDA-MB-468 breast (assay: NCI-60 one-dose screen, 48 h (100 = growth as untreated, 0 = no growth, -100 = all killed)). Conditions: 10 µM unless noted.

| Compound | growth |
| --- | --- |
| O=C1/C=C/[C@@H](O)[C@@H]2C[C@@H](O)C[C@H]2/C=C/CCC[C@H](CCc2ccc(NC(=S)Nc3ccc4c(c3)C(=O)OC43c4ccc(O)cc4Oc4cc(O)ccc43)cc2)O1 | -17.5% (active) |
| C=C1C(=O)O[C@H]2[C@H]1CC/C(COC(=O)/C=C\C(=O)NCc1ccc(Cn3c(=O)sn(-c4ccc(OC)cc4)c3=O)cc1)=C\CC[C@@]1(C)O[C@@H]21 | -81.7% (active) |
| Nc1nc2c(c3ncncc13)C(c1cccc(C(F)(F)F)c1)Cc1ncncc1-2 (stereo not drawn) | -10.4% (active) |
| O=C1Nc2ccc(Cl)cc2/C1=C\c1c(-c2ccc(Cl)cc2)nc2sc(C3CC3)nn12 | 66.4% |
| NS(=O)(=O)c1ccc(Nc2nc(N/N=C/c3ccc(Cl)cc3)nc(Nc3ccccc3)n2)cc1 | 66.6% |
| CC(=O)CC(c1ccc([N+](=O)[O-])cc1)c1c(O)c2ccccc2oc1=O (stereo not drawn) | 104% |
| O=C(Nc1ccc(OS(=O)(=O)c2ccc(F)cc2)cc1)C1CCCCCC1 | 102% |
| CC(O)c1cc[cH-]c1.[Fe+2].c1cc[cH-]c1 (stereo not drawn) | 94.5% |
| C=C[C@@H]1CCC/C=C/[C@@H]2C[C@H](O)C[C@H]2[C@H](O)/C=C/C(=O)O1 | -46.6% (active) |
| CN1CCOCCOCCOc2ccccc2NC(=O)c2nc(cnc2N)-c2ccc(cc2)S1(=O)=O | 41.4% |
| CC(=O)c1cc(O)c2ccccc2c1O | 63.9% |
| CCOC(=O)CSc1nc(-c2cc(OC)ccc2OC)cc(-c2ccc(OC)cc2)c1C#N | 92.7% |
| CN1CCN(c2ccc3nc(/N=C/c4ccc5sc(-c6ccc([N+](=O)[O-])cc6)nc5c4)sc3c2)CC1 | 109% |
| O=C(Oc1ccc(CCl)cc1)c1ccccc1 | -62.7% (active) |
| CCN(C(=O)Nc1cccc2ccccc12)c1ccccc1 | 99.7% |
| CN1CCN(CC(=O)Nc2ccc3ncnc(Nc4ccc(Oc5cccc(C(F)(F)F)c5)c(Cl)c4)c3c2)CC1 | -61.3% (active) |
| Cc1nc(N)nc(SCc2ccccc2)c1Br | 69% |
| COc1cc(-c2nn(-c3cccc(NC(=O)Nc4ccc(Cl)c(C(F)(F)F)c4)c3)cc2-c2ccncc2)ccc1Cl | -7.22% (active) |
| Cc1cccc(/C=C/c2c(C(=O)/C=C/c3ccccc3)c(C)nc3ccccc23)c1 | -51.1% (active) |
| COC1=CC(=O)OC(c2ccc(OC)cc2)C1 (stereo not drawn) | 112% |
| CCOc1cccc(/C=N/NC(=O)c2ccc(Nc3ccnc(C(F)(F)F)c3)cc2)c1O | -20.9% (active) |
| CCCCCCCCCCC/C=C\C[C@H](O)C/C=C1/C(=O)C=C[C@@H]1C/C=C\CCCC(=O)OC | -46.3% (active) |
| COc1cc2c(cc1-c1c(C)noc1C)ncc1nc(C3CCC(F)(F)CC3)n([C@@H](C)COC(F)F)c12 | 39.3% |
| COc1ccc(CN2C(=O)/C(=C/c3nc(CO)cs3)SC2=S)cc1 | 31.7% |
| COc1cc2c(cc1O)[C@@]1(C)[C@H](c3ccccc3Br)OC(=O)N1CC2 | 61.1% |
| COC(=O)c1ccccc1N(C)C | 107% |
| CC(=O)N1N=C(c2ccc(Nc3nc(NCCO)nc(NCCO)n3)cc2)CC1c1ccc(Cl)cc1 (stereo not drawn) | 105% |
| Clc1ccc(C2=NN(c3ccc(Cl)cc3)C(c3cccc(Nc4ccnc5cc(Cl)ccc45)c3)C2)cc1 (stereo not drawn) | 78.2% |
